About 410 targets per protein were measured; listed, in parts, are those with the strongest signals and a random draw of the rest.
Key:
Test in all cases: glycan array binding signal (z-score within array); higher = stronger binding
Settings in all cases: glycan notation: IUPAC condensed, linker removed
[1] = target: Fuc(a1-2)Gal(b1-4)GlcNAc(b1-2)Man(a1-3)[Fuc(a1-2)Gal(b1-4)GlcNAc(b1-2)Man(a1-6)]Man(b1-4)GlcNAc(b1-4)[Fuc(a1-6)]GlcNAc
In short: (§1)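 The Consortium for Functional Glycomics database supplied 3228 glycan arrays, of which those lacking an available protein sequence were dropped. The binding signal, a within-array Z-score, was averaged across arrays of the same protein sequence and across linkers. Negative scores can be read as non-binding.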

[2] = target: Fuc(a1-2)[Gal(a1-3)]Gal(b1-3)GalNAc
In short: as §1

[3] = target: Fuc(a1-2)[Gal(a1-4)]Gal(b1-4)GlcNAc
In short: as §1

[4] = target: Fuc(a1-2)[GalNAc(a1-3)]Gal(b1-4)Glc
In short: as §1

[5] = target: Fuc(a1-2)[GalNAc(a1-3)]Gal(b1-4)[Fuc(a1-3)]GlcNAc(b1-3)GalNAc
In short: as §1

[6] = target: Fuc(a1-3)[GalNAc(b1-4)]GlcNAc
In short: as §1

Gal(a1-3)GalNAc = target: Gal(a1-3)GalNAc
In short: as §1

[7] = target: Gal(a1-3)[Gal(a1-4)]Gal(b1-4)GlcNAc
In short: as §1

Gal(a1-4)Gal(b1-4)Glc = target: Gal(a1-4)Gal(b1-4)Glc
In short: as §1

Gal(b1-2)Gal = target: Gal(b1-2)Gal
In short: as §1

[8] = target: Gal(b1-3)GalNAc(b1-4)Gal(b1-4)Glc
In short: as §1

Gal(b1-3)GlcNAc = target: Gal(b1-3)GlcNAc
In short: as §1

[9] = target: Gal(b1-3)GlcNAc(b1-2)Man(a1-3)[Gal(b1-3)GlcNAc(b1-2)Man(a1-6)]Man(b1-4)GlcNAc(b1-4)GlcNAc
In short: as §1

[10] = target: Gal(b1-3)GlcNAc(b1-3)Gal(b1-4)Glc
In short: as §1

[11] = target: Gal(b1-3)GlcNAc(b1-3)Gal(b1-4)GlcNAc(b1-3)Gal(b1-4)GlcNAc(b1-2)[Gal(b1-3)GlcNAc(b1-3)Gal(b1-4)GlcNAc(b1-3)Gal(b1-4)GlcNAc(b1-6)]Man(a1-6)[Gal(b1-3)GlcNAc(b1-3)Gal(b1-4)GlcNAc(b1-3)Gal(b1-4)GlcNAc(b1-2)Man(a1-3)]Man(b1-4)GlcNAc(b1-4)[Fuc(a1-6)]GlcNAc
In short: as §1

[12] = target: Gal(b1-3)GlcNAc(b1-6)[Gal(b1-3)]GalNAc
In short: as §1

[13] = target: Gal(b1-3)[Fuc(a1-4)]GlcNAc(b1-2)Man(a1-3)[Gal(b1-3)[Fuc(a1-4)]GlcNAc(b1-2)Man(a1-6)]Man(b1-4)GlcNAc(b1-4)[Fuc(a1-6)]GlcNAc
In short: as §1

[14] = target: Gal(b1-3)[Fuc(a1-4)]GlcNAc(b1-6)GalNAc
In short: as §1

[15] = target: Gal(b1-4)GlcNAc(b1-2)Man(a1-6)[GlcNAc(b1-2)Man(a1-3)]Man(b1-4)GlcNAc(b1-4)GlcNAc
In short: as §1

[16] = target: Gal(b1-4)GlcNAc(b1-3)Gal(b1-4)Glc
In short: as §1

[17] = target: Gal(b1-4)GlcNAc(b1-3)Gal(b1-4)GlcNAc(b1-2)Man(a1-3)[Gal(b1-4)GlcNAc(b1-3)Gal(b1-4)GlcNAc(b1-2)Man(a1-6)]Man(b1-4)GlcNAc(b1-4)GlcNAc
In short: as §1

[18] = target: Gal(b1-4)GlcNAc(b1-3)Gal(b1-4)GlcNAc(b1-3)Gal(b1-4)GlcNAc(b1-3)Gal(b1-4)GlcNAc(b1-2)Man(a1-3)[Gal(b1-4)GlcNAc(b1-3)Gal(b1-4)GlcNAc(b1-3)Gal(b1-4)GlcNAc(b1-3)Gal(b1-4)GlcNAc(b1-2)Man(a1-6)]Man(b1-4)GlcNAc(b1-4)[Fuc(a1-6)]GlcNAc
In short: as §1

[19] = target: Gal(b1-4)GlcNAc(b1-3)GalNAc
In short: as §1

Gal3S(b1-4)Glc6S = target: Gal3S(b1-4)Glc6S
In short: as §1

[20] = target: Gal3S(b1-4)[Fuc(a1-3)]Glc6S
In short: as §1

[21] = target: GalNAc(b1-3)Gal(a1-4)Gal(b1-4)GlcNAc
In short: as §1

GalNAc(b1-4)GlcNAc = target: GalNAc(b1-4)GlcNAc
In short: as §1

GalNAc4S6S(b1-4)GlcNAc = target: GalNAc4S6S(b1-4)GlcNAc
In short: as §1

[22] = target: GlcNAc(a1-3)Gal(b1-4)GlcNAc
In short: as §1

[23] = target: GlcNAc(a1-4)Gal(b1-4)GalNAc
In short: as §1

[24] = target: GlcNAc(b1-3)Gal(b1-4)GlcNAc(b1-6)[Gal(b1-3)]GalNAc
In short: as §1

[25] = target: GlcNAc(b1-4)GlcNAc(b1-4)GlcNAc
In short: as §1

Kdn(a2-6)Gal(b1-4)GlcNAc = target: Kdn(a2-6)Gal(b1-4)GlcNAc
In short: as §1

[26] = target: Man(a1-2)Man(a1-6)[Man(a1-3)]Man(a1-6)[Man(a1-2)Man(a1-2)Man(a1-3)]Man(b1-4)GlcNAc(b1-4)GlcNAc
In short: as §1

[27] = target: Neu5Ac(a2-3)Gal(b1-4)GlcNAc(b1-2)Man(a1-3)[Neu5Ac(a2-3)Gal(b1-4)GlcNAc(b1-2)Man(a1-6)]Man(b1-4)GlcNAc(b1-4)GlcNAc
In short: as §1

[28] = target: Neu5Ac(a2-3)Gal(b1-4)GlcNAc(b1-3)[Neu5Ac(a2-3)Gal(b1-4)GlcNAc(b1-6)]GalNAc
In short: as §1

[29] = target: Neu5Ac(a2-3)Gal(b1-4)GlcNAc(b1-6)GalNAc
In short: as §1

[30] = target: Neu5Ac(a2-3)Gal(b1-4)GlcNAc6S
In short: as §1

[31] = target: Neu5Ac(a2-3)[GalNAc(b1-4)]Gal(b1-4)GlcNAc
In short: as §1

[32] = target: Neu5Ac(a2-8)Neu5Ac(a2-3)Gal(b1-4)Glc
In short: as §1

[33] = target: Neu5Ac(b2-6)Gal(b1-4)GlcNAc
In short: as §1

[34] = target: Neu5Gc(b2-6)Gal(b1-4)GlcNAc
In short: as §1

B1: AT1G15820(2) (Arabidopsis thaliana), Q9LMQ2 (protein)
chain: MAMAVSGAVLSGLGSSFLTGGKRGATALASGVGTGAQRVGRKTLIVAAAAAQPKKSWIPAVKGGGNFLDPEWLDGSLPGDFGFDPLGLGKDPAFLKWYREAELIHGRWAMAAVLGIFVGQAWSGVAWFEAGAQPDAIAPFSFGSLLGTQLLLMGWVESKRWVDFFNPDSQSVEWATPWSKTAENFANYTGDQGYPGGRFFDPLGLAGKNRDGVYEPDFEKLERLKLAEIKHSRLAMVAMLIFYFEAGQGKTPLGALGL
[1]
  glycan array binding signal (z-score): -0.613
[2]
  glycan array binding signal (z-score): -0.022
[3]
  glycan array binding signal (z-score): 1.93
[4]
  glycan array binding signal (z-score): -0.507
[5]
  glycan array binding signal (z-score): 6.82
[6]
  glycan array binding signal (z-score): 1.79
Gal(a1-3)GalNAc
  glycan array binding signal (z-score): 3.12
[7]
  glycan array binding signal (z-score): 9.8
Gal(a1-4)Gal(b1-4)Glc
  glycan array binding signal (z-score): 2.16
Gal(b1-2)Gal
  glycan array binding signal (z-score): 0.453
[8]
  glycan array binding signal (z-score): 2.89
Gal(b1-3)GlcNAc
  glycan array binding signal (z-score): 0.12
[9]
  glycan array binding signal (z-score): 0.477
[10]
  glycan array binding signal (z-score): -0.032
[11]
  glycan array binding signal (z-score): 1.41
[12]
  glycan array binding signal (z-score): 0.112
[13]
  glycan array binding signal (z-score): -0.308
[14]
  glycan array binding signal (z-score): -0.229
[15]
  glycan array binding signal (z-score): 0.324
[16]
  glycan array binding signal (z-score): -0.362
[17]
  glycan array binding signal (z-score): 0.779
[18]
  glycan array binding signal (z-score): 0.197
[19]
  glycan array binding signal (z-score): -0.445
Gal3S(b1-4)Glc6S
  glycan array binding signal (z-score): 0.421
[20]
  glycan array binding signal (z-score): 1.96
[21]
  glycan array binding signal (z-score): 3.99
GalNAc(b1-4)GlcNAc
  glycan array binding signal (z-score): 8.56
GalNAc4S6S(b1-4)GlcNAc
  glycan array binding signal (z-score): -0.032
[22]
  glycan array binding signal (z-score): -0.384
[23]
  glycan array binding signal (z-score): 0.069
[24]
  glycan array binding signal (z-score): -0.16
[25]
  glycan array binding signal (z-score): -0.425
Kdn(a2-6)Gal(b1-4)GlcNAc
  glycan array binding signal (z-score): -0.581
[26]
  glycan array binding signal (z-score): -0.821
[27]
  glycan array binding signal (z-score): -0.363
[28]
  glycan array binding signal (z-score): 0.172
[29]
  glycan array binding signal (z-score): -0.315
[30]
  glycan array binding signal (z-score): -0.028
[31]
  glycan array binding signal (z-score): -0.469
[32]
  glycan array binding signal (z-score): -0.326
[33]
  glycan array binding signal (z-score): -0.408
[34]
  glycan array binding signal (z-score): -0.566

Source: the supplement of paper PMC8728848
